Bioassay records: PubChem, several laboratories
This is a sample that favours compounds with a hit; in the whole collection about 9.1% have one here.
D1 allo mod: allosterically modulates the human D1 dopamine receptor; B-score at 10 µM; P21728; HEK293 D1, CRE-luciferase, dopamine EC30 potentiation; actives deviate in either direction; 5.9% of 58,000 active; AID 641;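 active means luminescence count or its row- and column-corrected plate score outside the 99.7% band of the plate's sample wells, on either side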
M1 antagonist: blocks the rat M1 muscarinic receptor response to acetylcholine. 3.4% of 64,000 active. P08482. AID 628. CHO-M1 cells, Fluo-4 calcium, ACh EC80 antagonist mode; active compounds read low. B-score at 10 µM;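 active means calcium fluorescence response, raw or row-and-column corrected B-score, differing from the plate sample mean either way at a set confidence level, mostly lower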
Target sequence (P08482 whole entry, looked up): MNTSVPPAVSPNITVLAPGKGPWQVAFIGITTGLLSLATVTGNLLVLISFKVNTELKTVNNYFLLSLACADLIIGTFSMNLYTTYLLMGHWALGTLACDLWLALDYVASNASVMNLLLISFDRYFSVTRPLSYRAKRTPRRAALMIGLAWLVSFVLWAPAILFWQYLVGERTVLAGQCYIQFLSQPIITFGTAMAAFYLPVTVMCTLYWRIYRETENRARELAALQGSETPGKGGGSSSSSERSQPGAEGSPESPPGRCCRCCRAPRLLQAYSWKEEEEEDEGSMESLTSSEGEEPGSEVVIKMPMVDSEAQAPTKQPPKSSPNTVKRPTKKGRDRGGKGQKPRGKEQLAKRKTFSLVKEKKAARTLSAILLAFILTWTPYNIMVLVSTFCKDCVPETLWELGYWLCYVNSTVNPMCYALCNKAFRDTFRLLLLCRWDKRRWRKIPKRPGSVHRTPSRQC
M1 ag: M1 muscarinic receptor agonism; CHO-M1 cells, Fluo-4 calcium fluorescence, agonist mode; active compounds read high; B-score at 10 µM; 3% of 64,000 active; AID 626;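 active means fluorescence rise, raw or as B-score row- and column-corrected plate score, outside the 99.7% band of its plate's samples, either direction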
Htt clearance: compounds clearing mutant huntingtin protein; HeLa Exon1htt(103Q)mCFP, aggregate imaging; zero = plate's median compound well; inhibition, % at 1.5 µM; 0.42% of 47,000 active;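 active means inhibition of aggregate fluorescence above about 70%, also judged a hit by eye on the cell image, limit read from the data, passing the limit was not always enough; inconclusive means no rule stated for this call; inactive means not judged a hit on image review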;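 further: cells exposed to compound for three days before fixation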
D1 mod confirm: confirmation of human D1 dopamine receptor allosteric modulators; shares compounds with D1 allo mod; HEK293 D1 CRE-luciferase, dopamine EC30 potentiation; active compounds read high; luminescence at 10 µM; 88% of 2,200 active;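 active means luminescence in either of two replicates above the same-plate mean plus 3 SD of the low-dose dopamine control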
D1 no dopamine: D1 (human) signaling in absence of dopamine; shares compounds with D1 allo mod; HEK293 D1 CRE-luciferase, luminescence, no dopamine; active compounds read high; luminescence at 10 µM; 0.8% of 1,900 active; in the data active means luminescence above about 3900
Isoprot counter: alters isoproterenol CRE-luciferase response in HEK293 cells; HEK293 D1 CRE-luciferase, isoproterenol EC30 counter-screen; active compounds read high; 63% of 2,200 active; shares compounds with D1 allo mod; luminescence at 10 µM;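 active means luminescence in either replicate above plate mean of wells with a partly effective reference agonist dose plus 3 SD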;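 further: isoproterenol raises cAMP through native beta-adrenoceptor Gs so signal bypasses D1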
Numbers without * were called inactive; ? = inconclusive; nt = not tested or not shown.

SMILES	D1 allo mod	M1 antagonist	M1 ag	Htt clearance	D1 mod confirm	D1 no dopamine	Isoprot counter
Cc1cccc(-c2nnc(SCc3ccccc3)o2)c1	nt	nt	nt	20.4	nt	nt	nt
Cc1ccc(CNc2oc(-c3ccco3)nc2C#N)cc1	26.9*	0.177	0.0312	-10.6	18284*	1756	5916*
O=C1OCCC1Sc1nc2cc(Cl)ccc2s1 (configuration not stated)	0.827	-0.123	1.08	nt	nt	nt	nt
CCC(=O)n1nc(NCc2ccc(OC)c(OC)c2)nc1NCc1ccc(OC)c(OC)c1	5.96*	0.00662	0.562	nt	15072*	nt	5080*
Cc1ccc(CNC(=O)C2CCC(=O)N2CCc2ccccc2)cc1 (configuration not stated)	nt	nt	nt	-10.7	nt	nt	nt
Cc1nc(-c2ccccc2O)n(S(=O)(=O)N(C)C)n1	5.53*	-1.53	-1.3	-6.0	8136*	1504	3412*
CSc1oc(-c2ccco2)nc1S(=O)(=O)c1ccc(F)cc1	3.43*	-0.495	1.24	nt	11924*	1676	2912
COc1ccc(S(=O)(=O)Cc2ccccc2)cc1N	0.0116	-1.44	0.935	nt	nt	nt	nt
COc1ccc(Cl)cc1C(=O)NC(=S)Nc1cc(-c2nc3ccccc3[nH]2)ccc1C	nt	nt	nt	-18.5	nt	nt	nt
CCOC(=O)c1c(C)oc2c1c1c(c3ccccc32)OCN(Cc2cccnc2)C1	0.367	0.798	-0.137	nt	nt	nt	nt
CC1(C)C(=O)OC(c2cccs2)C(C)(C)C1=O (configuration not stated)	0.00086	0.1	-0.977	27.2	nt	nt	nt
CCCCN(C)C(=O)c1c[nH]c2ccc(S(=O)(=O)N3CCOCC3)cc2c1=O	0.56	0.202	0.726	nt	nt	nt	nt
CCCc1[nH]nc2c1C1(CCN(C(=O)OCc3ccccc3)CC1)C(C#N)=C(N)O2	2.5*	-0.729	1.53	-42.4	8040*	1388	4244*
N#Cc1c(N)sc2c1CCCCCC2	5.85*	0.475	-0.866	nt	13464*	1508	2928
CCOC(=O)c1c(C2COc3ccccc3O2)csc1N (configuration not stated)	9.85*	0.289	0.765	nt	11276*	1584	3868*
C=CCc1cc(C)ccc1OCC(O)CN1CCN(c2ccccc2)CC1 (configuration not stated)	nt	-1.6	0.0341	43.7	nt	nt	nt
COCCNC(=O)C(OC(=O)CC1Sc2ccccc2NC1=O)c1ccccc1 (configuration not stated)	nt	nt	nt	-49.2	nt	nt	nt
COc1ccc(OC)c(NC(=O)Cc2nn(C)c(=O)c3ccccc23)c1	-0.181	-0.517	-0.19	1.5	nt	nt	nt
O=c1c2c(-c3ccco3)csc2nc(SCc2cn3cccnc3n2)n1-c1ccccc1	8.44*	-0.839	0.0253	-10.5	15872*	1792	12828*
Nn1c(SCC(=O)N2CCN(S(=O)(=O)c3ccc(Cl)cc3)CC2)nnc1-c1cccs1	nt	nt	nt	-19.5	nt	nt	nt
CCOC(=O)c1cc2c(=O)n3ccccc3nc2n(Cc2ccccc2)c1=N	-0.677	-1.03	-1.28	-21.8	nt	nt	nt
CCCCCCNC(=O)C(C(=O)OCC)C1CCCCC1 (configuration not stated)	-0.196	-0.984	0.208	-65.5	nt	nt	nt
Oc1ccc(-c2nc3cnccn3c2Nc2ccc3c(c2)OCCO3)cc1	2.84*	-1.47	0.499	-8.9	9088*	1484	3604*
COc1ccc(-c2cc(C(=O)NCc3cccnc3)no2)cc1OC	4.22*	0.243	0.47	-88.9	9080*	nt	2768
CCSc1nc(-c2ccco2)ccc1C#N	2.66*	0.355	-0.0894	nt	6188*	1560	2392
SMILES	D1 allo mod	M1 antagonist	M1 ag	Htt clearance	D1 mod confirm	D1 no dopamine	Isoprot counter
COc1ccc(-c2csc(NCc3ccco3)n2)cc1	nt	0.847	0.00674	nt	nt	nt	nt
CCOc1nc(C)ccc1-c1noc(-c2ccncc2)n1	18.2*	0.346	0.828	-3.8	11268*	1692	4352*
Cc1cccc(-c2nnc3sc(-c4ccccc4)nn23)c1	7.58*	-0.349	-0.923	nt	15580*	1692	3424*
CC(Cc1ccccc1)NC(=O)CSc1nc2nc3c(cc2c(=O)n1-c1ccccc1)COC(C)(C)C3 (configuration not stated)	nt	nt	nt	14.6	nt	nt	nt
COC(=O)CCC(=O)N1CCc2cc(S(=O)(=O)N3CCN(c4ccccc4Cl)CC3)ccc21	0.899	0.988	-0.261	nt	nt	nt	nt
O=C(CN(c1ccc(Cl)cc1)S(=O)(=O)c1ccccc1)N1CCN(c2ccccc2)CC1	nt	nt	nt	-14.0	nt	nt	nt
C=CCSc1nc2c(c(=O)[nH]c(=O)n2C)n1C(C)C	9.52*	-2.89	-0.0335	nt	11684*	1520	3388*
O=C(CN(C(=O)CSc1nnc(COc2ccccc2)o1)c1ccc(F)cc1)NC1CCCCC1	3.2*	0.458	0.102	-11.0	5428	1512	2184
CC(C)c1nc2sc3c(SCC(=O)NCc4ccco4)ncnc3c2c2c1CCC2	13.6*	-0.259	-0.0304	nt	17912*	nt	2512
CCC(C)N(NC(C)=O)c1nc(Cl)nc(NC(C)(C)C)n1 (configuration not stated)	nt	nt	nt	7.5	nt	nt	nt
CCN1C(=O)c2ccccc2S(=O)c2ccc(C(=O)N3CCCCCC3)cc21 (configuration not stated)	1.12	-2.33	-0.124	-2.8	nt	nt	nt
COc1ccc(C(=O)n2nc(-c3ccccc3)nc2N)cc1OC	6.13*	0.123	1.08	63.8	15096*	1896	3496*
CCOCCCn1cnc2c(c1=O)c1nc3ccccc3nc1n2-c1ccc(C)cc1	0.216	0.539	0.682	nt	nt	nt	nt
COc1cc(-c2nnc(COC(=O)C3c4ccccc4Oc4ccccc43)o2)cc(OC)c1OC	0.00452	-1.75	1.6	nt	nt	nt	nt
COC(=O)c1ccc(OC)c(CSc2nnc(COc3ccc(OC)cc3)o2)c1	6.44*	-0.274	0.23	nt	5284	1456	2392
CCS(=O)(=O)N1Cc2ccccc2CC1C(=O)N1CCN(c2cccc(C)c2C)CC1 (configuration not stated)	-0.0307	-0.137	2.11	-55.0	nt	nt	nt
Cc1ccc(-c2cc(C(=O)NCc3cccnc3)no2)cc1	0.0556	0.0328	0.109	63.4	nt	nt	nt
COC(=O)c1ccc2c(=O)n(CCN3CCOCC3)c(SCC(=O)NC3CCCCC3)nc2c1	-0.0184	0.142	-0.662	nt	nt	nt	nt
Cc1cc(-c2nc3ccccc3o2)c2ccccc2n1	14.6*	-0.286	0.342	-29.8	14660*	nt	3288*
CCC(=O)n1nc(-c2cccnc2)nc1NCc1ccc(OC)cc1	10.9*	-0.048	0.399	-8.3	7416*	1672	3444
Cc1cc(N)n2ncc(-c3cccc(Br)c3)c2n1	6.36*	0.917	-0.014	-7.7	10808*	1672	3512*
Cc1cc(-c2[nH]nc3c2C(c2ccc(Cl)cc2)C(C#N)=C(N)O3)c(C)s1 (configuration not stated)	nt	nt	nt	9.5	nt	nt	nt
O=C(O)CCSCC(=O)Nc1c(C(=O)C2CC2)oc2ccccc12	8.32*	0.437	-0.276	10.3	14596*	nt	3444*
Fc1ccc(-n2c(-c3ccco3)nc3nc4ccccc4nc32)cc1	15.5*	0.547	-0.0701	nt	25288*	1548	7444*
